Source: PubChem
Shown are actives, neighbours in structure and some others; about 21% of the full set was active somewhere.
DT40 TDP1 CPT: DT40-hTDP1 cell growth loss with CPT | chicken DT40 Tdp1-/-;hTDP1 cells + 20 nM CPT, ATP luminescence, 48 h | Potency, µM (top dose mostly 46.2 µM), for the others: top-dose activity change, negative = growth inhibition, hits mostly inhibitors | 420,000 tested, 12% active | AID 686979; further: potency means the concentration at half of the fitted maximal effect; on the % scale 0 is the no-effect control and ±100 the full control effect; nearly all actives have a fitted effect of over 55% in size
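Chicken DT40 Tdp1-/- cells complemented with human TDP1, 400 cells/well, exposed to compounds plus 20 nM camptothecin for at least 48 h at 37 C; viability read as ATP content by CellTiter-Glo luminescence.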
DT40 TDP1 no CPT: qHTS for Inhibitors of human tyrosyl-DNA phosphodiesterase 1 (TDP1): qHTS in cells in absence of CPT; AID 686978, 2013; 420,000 tested, 15% active; Potency, µM (doses to about 46.2 µM), inactives show at the highest dose activity change, negative = growth inhibition, most hits filed as inhibitors; DT40 Tdp1-/- hTDP1 cells, no CPT, ATP luminescence, 48 h; further: potency means the concentration at half of the fitted maximal effect; on the % scale 0 is the no-effect control and ±100 the full control effect; nearly all actives have a fitted effect of over 55% in size
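Growth of hTDP1-complemented DT40 Tdp1-knockout cells is measured by ATP luminescence after at least 48 hr compound exposure at 37 °C, with DMSO substituting for the 20 nM CPT used in the parallel screen.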
DRD3 agonist: agonists of human D3 dopamine receptor | P35462 | D3R DiscoveRx beta-arrestin cells, luminescence, 90 min | max activation, % | 410,000 tested, 0.58% active | AID 652048; in the data active means max activation above about 30%; further: 0% is about no effect
Target sequence (P35462 whole entry, looked up): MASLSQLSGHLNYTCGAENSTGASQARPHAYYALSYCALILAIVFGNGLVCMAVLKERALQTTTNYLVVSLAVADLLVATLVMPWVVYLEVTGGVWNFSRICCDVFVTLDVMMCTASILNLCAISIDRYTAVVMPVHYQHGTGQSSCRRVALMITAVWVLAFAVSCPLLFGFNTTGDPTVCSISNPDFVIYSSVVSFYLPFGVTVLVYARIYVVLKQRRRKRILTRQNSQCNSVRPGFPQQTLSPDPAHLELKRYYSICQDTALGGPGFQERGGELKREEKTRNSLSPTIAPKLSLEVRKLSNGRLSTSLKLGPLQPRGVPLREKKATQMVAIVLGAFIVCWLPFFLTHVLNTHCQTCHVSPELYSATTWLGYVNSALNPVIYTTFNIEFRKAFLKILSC
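Agonist-mode cell screen: cells plated at 1500/well and incubated overnight at 37 °C, then exposed to library compounds for 90 min at 37 °C. Detection reagent was added for 30–60 min at room temperature, and luminescence was read.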
IL1B secr inh: blocks inflammasome-driven IL-1 beta release; THP-1 LPS/ATP IL-1B secretion, AlphaLISA, 16 h; active compounds read low; activity change, % at 57.5 µM; 360,000 tested, 4.7% active; in the data active means activity change below about -50%; inconclusive means mostly about -30% to -49%; further: on the % scale 0 is the no-effect control and ±100 the full control effect
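THP-1 cells pretreated 1 hr with compounds (up to 57.5 uM final), then stimulated with LPS (250 ng/mL final) plus ATP (1.25 mM final); secreted IL-1B measured by AlphaLISA after 16 hr, decreased signal indicating inhibition.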
ClpP mod: qHTS Assay for Activators of ClpP | purified B. subtilis ClpP, FRET peptide cleavage, 20 min | Potency, µM (series often up to 57.5 µM), for the others: at the top dose activity change, negative = active | 340,000 tested, 1.9% active | AID 651965, 2013; active means well fitted falling curve with a large enough effect; inconclusive means small, poorly fitted or top-dose-only effect; inactive means no such curve, though single readings can be large or run the other way; further: potency means the concentration at half of the fitted maximal effect; the source files actives as falling curves though it sought activators and does not explain the sign; nearly all actives have a fitted effect of over 65% in size
Target sequence (P80244 whole entry, looked up): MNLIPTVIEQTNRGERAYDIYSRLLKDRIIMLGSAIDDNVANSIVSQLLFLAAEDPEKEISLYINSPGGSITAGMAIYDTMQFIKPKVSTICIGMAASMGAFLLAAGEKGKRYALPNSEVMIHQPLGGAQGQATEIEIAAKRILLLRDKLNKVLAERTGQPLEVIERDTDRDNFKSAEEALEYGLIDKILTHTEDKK
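Buffer: 100 mM Tris/HCl pH8, 100 mM KCl, 0.05% low protease BSA, 2.5% glycerol, 0.01% Tween-20. ClpP 10 microg/mL final; 20 min RT; delta FRET normalized to ADEP and DMSO controls.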
DRD3 antagonist: antagonists of human D3 dopamine receptor. P35462. D3R cells, DiscoveRx beta-arrestin luminescence, antagonist mode; active compounds read low. max response, negative = inhibition, %. 360,000 tested, 2.5% active. AID 652054; in the data active means max response below about -50%; inconclusive means no clear call, values can overlap the other calls; further: on the % scale 0 is the no-effect control and ±100 the full control effect
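Cells expressing the human receptor were seeded at 1500 cells/well, incubated overnight at 37 degrees C in 5% CO2, then exposed to library compounds with dopamine controls for 90 minutes at 37 degrees C before luminescent detection.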
Starred values were filed as active, the others as inactive. Unless noted, the call rests on the fitted dose curve; in most records, active means well fitted inhibition curve with a large enough effect; inconclusive means small, poorly fitted or top-dose-only effect; inactive means flat fitted curve, though single readings scatter.

What do the screens show for `Cc1cccc(C(=O)N2CCC[C@H]2C(=O)N2CCC[C@H]2C(=O)NCc2ccncc2)c1`?
DT40 TDP1 CPT: 1%; DT40 TDP1 no CPT: 1%; DRD3 agonist: 1; IL1B secr inh: 36; ClpP mod: 0%; DRD3 antagonist: 3

Results for OCCCc1nc2ccccc2n1Cc1ccccc1 ?
DT40 TDP1 CPT: inconclusive; DT40 TDP1 no CPT: -1%; DRD3 agonist: -3; IL1B secr inh: 12; ClpP mod: -3%; DRD3 antagonist: 4

What do the screens show for `O=C(Nc1nc2ccccc2s1)NC1CCCCC1`?
DT40 TDP1 CPT: inconclusive; DT40 TDP1 no CPT: -22%; DRD3 agonist: -2; IL1B secr inh: -11; ClpP mod: -3%; DRD3 antagonist: -8

What do the screens show for `O=[N+]([O-])c1ccc(CN2CCC(Cc3ccccc3)CC2)cc1`?
DT40 TDP1 CPT: inconclusive; DT40 TDP1 no CPT: inconclusive; DRD3 agonist: -18; IL1B secr inh: -1; ClpP mod: 0%; DRD3 antagonist: inconclusive

How did CC(C)c1ccccc1OCC(=O)Nc1cc(S(=O)(=O)N2CCOCC2)ccc1N1CCCC1 do in these assays?
DT40 TDP1 CPT: inconclusive; DT40 TDP1 no CPT: 15µM*; DRD3 agonist: -2; IL1B secr inh: -56*; DRD3 antagonist: -6

How did COc1ccc(CCNC(=O)Cn2c(=O)c3cccn3c3ccc(F)cc32)cc1OC do in these assays?
DT40 TDP1 CPT: -25%; DT40 TDP1 no CPT: inconclusive; DRD3 agonist: -7; ClpP mod: inconclusive

Results for Cc1nc2ccccn2c1C(=O)/C=C/c1ccc(F)cc1 ?
DT40 TDP1 CPT: inconclusive; DT40 TDP1 no CPT: 21µM*; DRD3 agonist: -4; IL1B secr inh: -108*; ClpP mod: -2%; DRD3 antagonist: -23

What do the screens show for `COc1ccc(NS(=O)(=O)c2cccc(C(=O)NC3CCN(Cc4ccccc4)CC3)c2)cc1`?
DT40 TDP1 CPT: 15µM*; DT40 TDP1 no CPT: inconclusive; DRD3 agonist: -23; IL1B secr inh: -70*; ClpP mod: 0%; DRD3 antagonist: -53*

How did CCN(CC)C(=O)[C@H]1CC(CC(=O)NCCCn2ccnc2)C(=O)N2CCc3c([nH]c4ccc(OC)cc34)[C@]12C (stereo partly specified) do in these assays?
DT40 TDP1 CPT: 6%; DT40 TDP1 no CPT: -9%; DRD3 agonist: 28; IL1B secr inh: -11; ClpP mod: -3%; DRD3 antagonist: 2

What do the screens show for `CCOC(=O)C1CCN(C(=O)c2cccnc2Oc2ccc(Cl)cc2)CC1`?
DT40 TDP1 CPT: inconclusive; DT40 TDP1 no CPT: inconclusive; DRD3 agonist: -3; IL1B secr inh: -9; ClpP mod: 1%; DRD3 antagonist: 0

How did Cc1ccc(Cn2ncc3c(N4CCN(CC#N)CC4)ncnc32)cc1 do in these assays?
DT40 TDP1 CPT: -15%; DT40 TDP1 no CPT: inconclusive; DRD3 agonist: 4; IL1B secr inh: -15; DRD3 antagonist: 16

What do the screens show for `O=[N+]([O-])c1cccc(/C=N\N=C2c3ccccc3-c3ccccc32)c1O`?
DT40 TDP1 CPT: inconclusive; DT40 TDP1 no CPT: 16µM*; DRD3 agonist: -13; IL1B secr inh: 0; ClpP mod: 1%; DRD3 antagonist: -74*

How did COC(=O)c1ccc2c(=O)n(CCCCCC(=O)O)c(=S)[nH]c2c1 do in these assays?
DT40 TDP1 CPT: -24%; DT40 TDP1 no CPT: inconclusive; DRD3 agonist: -13; IL1B secr inh: 42; ClpP mod: 3%; DRD3 antagonist: -27

How did COc1ccccc1N(C)c1cc2c(c3c1ccn3C)C1CCC2C1 (stereo unspecified) do in these assays?
DT40 TDP1 CPT: inconclusive; DT40 TDP1 no CPT: inconclusive; DRD3 agonist: 4; IL1B secr inh: -20; ClpP mod: 32µM*; DRD3 antagonist: -9

Results for CC(C)NC(=O)N(C)C[C@H]1Oc2cc(Br)ccc2S(=O)(=O)N([C@H](C)CO)C[C@H]1C ?
DT40 TDP1 CPT: -26%; DT40 TDP1 no CPT: -7%; DRD3 agonist: 5; IL1B secr inh: 21; ClpP mod: 0%; DRD3 antagonist: -4

What do the screens show for `CCCS(=O)(=O)c1cnc(C2COc3ccccc3O2)nc1N` (stereo unspecified)?
DT40 TDP1 CPT: inconclusive; DT40 TDP1 no CPT: 16µM*; DRD3 agonist: 3; IL1B secr inh: -27; ClpP mod: -3%; DRD3 antagonist: 27

Results for CCN1CCc2c(OCC(=O)N3N=C(c4cccs4)CC3c3ccc(F)cc3)cccc2C1=O (stereo unspecified) ?
DT40 TDP1 CPT: 21µM*; DT40 TDP1 no CPT: 18µM*; DRD3 agonist: -3; IL1B secr inh: -57*; ClpP mod: 7.9µM*; DRD3 antagonist: -22

How did CC(C)CCn1c(O)c(N=Nc2ccccn2)c2ccccc21 do in these assays?
DT40 TDP1 CPT: inconclusive; DT40 TDP1 no CPT: inconclusive; DRD3 agonist: 0; IL1B secr inh: -1; ClpP mod: -2%; DRD3 antagonist: 12

What do the screens show for `Cn1c(COc2ccc(Br)cc2)nnc1SC1CCc2ccccc2C1=O` (stereo unspecified)?
DT40 TDP1 CPT: inconclusive; DT40 TDP1 no CPT: inconclusive; DRD3 agonist: -3; IL1B secr inh: -2; ClpP mod: 0%; DRD3 antagonist: -57*

What do the screens show for `C=CCn1c(NCCc2ccccc2)nc2c1c(=O)n(C)c(=O)n2C`?
DT40 TDP1 CPT: 9.2µM*; DT40 TDP1 no CPT: 8.2µM*; DRD3 agonist: 10; IL1B secr inh: -21; ClpP mod: 0%; DRD3 antagonist: 10

What do the screens show for `CCCCCCNc1nc2c(c(=O)n(C)c(=O)n2C)n1Cc1cccc(C)c1`?
DRD3 agonist: -5; ClpP mod: -2%

How did COCCn1c(SCC(=O)N(C(C)C)C(C)C)nnc1-c1cc2ccccc2cc1O do in these assays?
DT40 TDP1 CPT: inconclusive; DT40 TDP1 no CPT: 21µM*; DRD3 agonist: -3; IL1B secr inh: 15; ClpP mod: -2%; DRD3 antagonist: 24

Results for CC(=O)OCC1=C[C@@H]2OC(=O)C3=CO[C@@H](O[C@@H]4O[C@H](CO)[C@@H](O)[C@H](O)[C@H]4O)[C@H]1[C@@H]32 ?
DT40 TDP1 CPT: 0%; DT40 TDP1 no CPT: -26%; DRD3 agonist: 70*; IL1B secr inh: 14; ClpP mod: 1%; DRD3 antagonist: -11

What do the screens show for `Cc1ccc(C(=O)N2CCC(C(=O)NC3CCCCCC3)CC2)cc1`?
DT40 TDP1 CPT: -12%; DT40 TDP1 no CPT: -13%; DRD3 agonist: 3; IL1B secr inh: 21; DRD3 antagonist: -3

What do the screens show for `CCOC(=O)c1ccccc1NC(=O)c1cc2c(s1)-c1c(C)cccc1OC2`?
DT40 TDP1 CPT: 10%; DT40 TDP1 no CPT: -9%; DRD3 agonist: -7; ClpP mod: inconclusive

How did CCOC(=O)Nc1ccc2c(c1)N(C(=O)CCN1CCN(C)CC1)c1ccccc1S2 do in these assays?
DT40 TDP1 CPT: inconclusive; DT40 TDP1 no CPT: -28%; DRD3 agonist: -13; IL1B secr inh: -5; ClpP mod: -1%; DRD3 antagonist: 7

Results for Cc1ccc(-c2noc(-c3ccc(N4CCCCC4)c([N+](=O)[O-])c3)n2)cc1 ?
DT40 TDP1 CPT: inconclusive; DT40 TDP1 no CPT: 21µM*; DRD3 agonist: -10; ClpP mod: -1%
